Assay results taken from PubChem BioAssay AID1159580 (chemical genetic matrix, 2015).
The whole screen tested about 5,500 compounds, of which about 2,000 (36%) were called active. Inconclusive results (about 18%) are left out. No stated cut-off is given here; in the data, active means normalized growth mostly below about 0.91 (no sharp cut-off); inconclusive means no clear call, values can overlap the other calls; inactive means mostly above about 0.92. The list shows a part of the results.

Assay: chemical genetic growth profiling, strain panel (AID 1159580);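 further: tested at 20 µM; growth read once vehicle control cultures reached saturation at 30 °C; 1 = growth at the plate median or of vehicle wells; lower values mean less growth of the strain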
Conditions: S. cerevisiae deletion strains, growth OD
[1] = locus YDL101C, strain DUN1, active compounds read low
[2] = locus YDR150W, strain NUM1, active compounds read low
[3] = locus YHR030C, strain SLT2, active compounds read low
[4] = locus YNL128W, strain TEP1, active compounds read low
[5] = locus YPL055C, strain LGE1, active compounds read low
[6] = locus YPL241C, strain CIN2, active compounds read low
[7] = locus YAR019C, strain CDC15, active compounds read low
[8] = locus YBL105C, strain PKC1, active compounds read low
[9] = locus YBR135W, strain CKS1, active compounds read low
[10] = locus YBR136W, strain MEC1, active compounds read low
[11] = locus YBR160W, strain CDC28, active compounds read low
[12] = locus YDL017W, strain CDC7, active compounds read low
[13] = locus YDL028C, strain MPS1, active compounds read low
[14] = locus YDL108W, strain KIN28, active compounds read low
[15] = locus YDL132W, strain cdc53, active compounds read low
[16] = locus YDL214C, strain PRR2, active compounds read low
[17] = locus YDR052C, strain DBF4, active compounds read low
[18] = locus YDR054C, strain cdc34, active compounds read low
[19] = locus YDR226W, strain ADK1, active compounds read low
[20] = locus YDR477W, strain SNF1, active compounds read low
[21] = locus YER123W, strain YCK3, active compounds read low
[22] = locus YER133W, strain GLC7, active compounds read low
[23] = locus YFL009W, strain cdc4, active compounds read low
[24] = locus YFL029C, strain CAK1, active compounds read low
[25] = locus YFR003C, strain YPI1, active compounds read low
[26] = locus YFR019W, strain FAB1, active compounds read low
[27] = locus YFR028C, strain CDC14, active compounds read low
[28] = locus YGR040W, strain KSS1, active compounds read low
[29] = locus YGR052W, strain FMP48, active compounds read low
[30] = locus YGR092W, strain DBF2, active compounds read low
[31] = locus YHR079C, strain IRE1, active compounds read low
[32] = locus YHR082C, strain KSP1, active compounds read low
[33] = locus YHR205W, strain SCH9, active compounds read low
[34] = locus YIL147C, strain SLN1, active compounds read low
[35] = locus YJL095W, strain BCK1, active compounds read low
[36] = locus YJL128C, strain PBS2, active compounds read low
[37] = locus YJL157C, strain FAR1, active compounds read low
[38] = locus YJR016C, strain ILV3, active compounds read low
[39] = locus YJR066W, strain TOR1 (second series), active compounds read low
[40] = locus YJR066W, strain TOR1, active compounds read low
[41] = locus YKL048C, strain ELM1, active compounds read low
[42] = locus YKL067W, strain YNK1, active compounds read low
[43] = locus YKL101W, strain HSL1, active compounds read low
[44] = locus YKL193C, strain SDS22, active compounds read low
[45] = locus YKL203C, strain TOR2, active compounds read low
[46] = locus YLR113W, strain HOG1, active compounds read low
[47] = locus YLR133W, strain CKI1, active compounds read low
[48] = locus YLR403W, strain SFP1, active compounds read low
[49] = locus YML070W, strain DAK1, active compounds read low
[50] = locus YMR001C, strain CDC5, active compounds read low
[51] = locus YMR205C, strain PFK2 (second series), active compounds read low
[52] = locus YMR277W, strain FCP1, active compounds read low
[53] = locus YNL006W, strain LST8, active compounds read low
[54] = locus YNL020C, strain ARK1, active compounds read low
[55] = locus YNL161W, strain CBK1, active compounds read low
[56] = locus YNL183C, strain NPR1, active compounds read low
[57] = locus YNL207W, strain RIO2, active compounds read low
[58] = locus YNL222W, strain SSU72, active compounds read low
[59] = locus YNL307C, strain MCK1 (second series), active compounds read low
[60] = locus YOL078W, strain AVO1, active compounds read low
[61] = locus YOL136C, strain PFK27, active compounds read low
[62] = locus YOR061W, strain CKA2, active compounds read low
[63] = locus YOR119C, strain RIO1, active compounds read low
[64] = locus YOR231W, strain MKK1, active compounds read low
[65] = locus YOR329C, strain SCD5, active compounds read low
[66] = locus YPL031C, strain PHO85, active compounds read low
[67] = locus YPL153C, strain RAD53, active compounds read low
[68] = locus YPL204W, strain HRR25, active compounds read low
[69] = locus YPL209C, strain IPL1, active compounds read low
[70] = locus YPL256C, strain CLN2, active compounds read low
[71] = locus YPR025C, strain CCL1, active compounds read low
[72] = locus YPR106W, strain ISR1, active compounds read low
[73] = locus YPR111W, strain DBF20, active compounds read low
[74] = strain NNK1, active compounds read low
[75] = strain TSCII, active compounds read low

Measured: normalized growth

Cc1cc(NS(=O)(=O)c2ccc(NC(=O)c3ccccc3)cc2)no1
inactive: locus YAL013W, strain DEP1, active compounds read low 0.988 | locus YBR229C, strain ROT2, active compounds read low 0.995 | [1] 0.979 | [2] 1.03 | locus YEL061C, strain CIN8, active compounds read low 1.03 | locus YGR078C, strain PAC10, active compounds read low 0.984 | [3] 1.03 | locus YHR087W, strain rtc3, active compounds read low 1.01 | locus YJR043C, strain POL32, active compounds read low 0.983 | locus YJR075W, strain HOC1, active compounds read low 0.992 | locus YLR039C, strain RIC1, active compounds read low 1.02 | locus YLR058C, strain SHM2 (second series), active compounds read low 1.02 | locus YLR085C, strain ARP6, active compounds read low 1.05 | locus YLR262C, strain YPT6, active compounds read low 0.986 | locus YML094W, strain GIM5, active compounds read low 1.02 | locus YMR219W, strain ESC1, active compounds read low 1.01 | locus YMR263W, strain SAP30, active compounds read low 0.916 | locus YMR307W, strain GAS1, active compounds read low 1.03 | [4] 1 | locus YNL153C, strain GIM3, active compounds read low 1 | locus YNL298W, strain CLA4 (second series), active compounds read low 1 | locus YNL322C, strain KRE1, active compounds read low 1.01 | locus YNR030W, strain Alg12, active compounds read low 1 | [5] 1.03 | [6] 1.02 | locus YPR135W, strain CTF4, active compounds read low 0.991

O=c1cc(-c2ccccc2)[nH]c2nc(Cl)ccc12
inactive: locus YAL040C, strain CLN3, active compounds read low 0.964 | locus YCL061C, strain MRC1 (second series), active compounds read low 1 | [2] 1.01 | locus YDR363W, strain ESC2, active compounds read low 0.979 | locus YER002W, strain NOP16, active compounds read low 1.03 | [4] 0.962 | locus YNL175C, strain NOP13, active compounds read low 0.989 | locus YNL197C, strain WHI3, active compounds read low 1.01 | locus YNL224C, strain SQS1, active compounds read low 0.977 | locus YOR083W, strain WHI5 (second series), active compounds read low 0.989 | [5] 0.997 | [6] 1

Cc1oc(C(C)(C)C)cc1-c1cc(NC(=O)c2ccccc2)n[nH]1
inactive: [7] 0.965 | [8] 0.98 | [9] 0.974 | [10] 0.975 | [11] 0.97 | [12] 0.99 | [13] 0.948 | [1] 0.994 | [14] 0.972 | [15] 0.993 | [16] 0.913 | [17] 0.984 | [18] 0.966 | [19] 0.962 | [20] 0.924 | [21] 0.885 | [22] 0.957 | [23] 0.951 | [24] 0.962 | [25] 0.988 | [26] 0.921 | [27] 0.961 | [28] 0.94 | [29] 0.93 | [30] 0.743 | [31] 0.695 | [32] 0.81 | [33] 0.849 | [34] 0.966 | [35] 0.822 | [36] 0.908 | [37] 0.909 | [38] 0.981 | [39] 0.883 | [40] 0.798 | [41] 0.943 | [42] 0.899 | [43] 0.878 | [44] 0.98 | [45] 1.01 | [47] 0.911 | [48] 0.925 | [49] 0.872 | [50] 0.95 | [51] 0.922 | [52] 0.95 | [53] 0.962 | [54] 0.903 | [55] 0.976 | [56] 0.963 | [57] 0.969 | [58] 0.969 | [59] 0.876 | [60] 0.981 | [61] 0.866 | [62] 0.91 | [63] 0.928 | [64] 0.791 | [65] 0.981 | [66] 0.908 | [67] 0.877 | [68] 0.883 | [69] 0.972 | [71] 0.979 | [72] 0.969 | [73] 0.935 | [74] 0.951 | [75] 0.958
active: [3] 0.611 | [46] 0.778 | [70] 0.844

CC(C)(C)c1ccc(-c2cc(NC(=O)c3ccc(Cl)cc3)n[nH]2)cc1
inactive: [7] 0.986 | [8] 1.02 | [9] 1.02 | [10] 1.01 | [11] 0.99 | [12] 1 | [13] 1.03 | [1] 1.01 | [14] 1.01 | [15] 1.03 | [16] 1.04 | [17] 0.995 | [18] 1.01 | [19] 1.01 | [20] 1.02 | [21] 1.01 | [22] 1.02 | [23] 1.02 | [24] 1.01 | [25] 1.01 | [26] 1.01 | [27] 1.01 | [28] 1.03 | [29] 0.995 | [30] 0.933 | [3] 1.08 | [31] 1.1 | [32] 1.1 | [33] 0.96 | [34] 1.04 | [35] 0.999 | [36] 0.978 | [37] 1.01 | [38] 1.03 | [39] 0.983 | [40] 1.05 | [41] 1.03 | [42] 1.02 | [43] 1.05 | [44] 1.03 | [45] 1.09 | [46] 1.03 | [47] 1.02 | [48] 0.971 | [49] 1.04 | [50] 1 | [51] 0.99 | [52] 1.02 | [53] 0.999 | [54] 1.03 | [55] 1.02 | [56] 1.04 | [57] 1.01 | [58] 0.992 | [59] 1 | [60] 1.01 | [61] 1.03 | [62] 0.993 | [63] 1.1 | [64] 1.02 | [65] 1.04 | [66] 1.02 | [67] 1.01 | [68] 1.01 | [69] 1.01 | [71] 1 | [72] 1.01 | [73] 1 | [74] 1.01 | [75] 1.03
active: [70] 1.21 [resistant]
